M1 ag parental: M1 agonist counterscreen hit in parental CHO-K1 cells; Fluo-8 calcium fluorescence; scaled to maximal ATP response, vehicle zero; activation, % at 3 µM; 360,000 compounds, 0.48% hits; AID 602248; in the data active = activation above about 15%;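 note: untransfected CHO-K1 host cells lacking M1 receptor as counterscreen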
CHO-K1 Ca PAM: counter-screen for M1 PAMs: effect in parental CHO-K1 cells; ATP EC20, Fluo-8 calcium fluorescence; 0% at ATP EC20, 100% at ATP max; activation, % at 3 µM; 360,000 compounds, 0.02% hits; AID 602247;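 active = activation above the run cutoff, the mean activation of all test compounds plus 3 SD, cut at about 40% in these data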;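 note: peak over basal fluorescence ratio in a 140 s read after ATP addition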
CHRM1 agonist: agonists of human M1 muscarinic receptor. activation, % at 3 µM. 360,000 compounds, 0.33% hits. CHO-K1 hM1, Fluo-8 calcium fluorescence, agonist mode; 0% DMSO, 100% acetylcholine EC100;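 active = activation above the run's mean compound activation plus 3 SD, cut at about 16% in these data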;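 note: peak over basal fluorescence ratio within a 140 s kinetic read after compound addition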
Target sequence (P11229 whole entry, looked up): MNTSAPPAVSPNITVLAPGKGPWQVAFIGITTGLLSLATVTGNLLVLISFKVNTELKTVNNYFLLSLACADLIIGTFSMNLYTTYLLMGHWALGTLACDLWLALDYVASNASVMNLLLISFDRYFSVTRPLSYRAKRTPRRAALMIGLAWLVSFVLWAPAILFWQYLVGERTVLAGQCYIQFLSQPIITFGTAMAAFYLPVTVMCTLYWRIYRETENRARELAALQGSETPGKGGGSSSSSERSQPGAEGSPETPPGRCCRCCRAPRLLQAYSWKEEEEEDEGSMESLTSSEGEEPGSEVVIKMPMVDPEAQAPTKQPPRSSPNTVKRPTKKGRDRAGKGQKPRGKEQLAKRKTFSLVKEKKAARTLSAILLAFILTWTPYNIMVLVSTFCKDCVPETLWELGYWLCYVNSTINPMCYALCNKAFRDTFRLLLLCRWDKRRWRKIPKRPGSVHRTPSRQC
M1 PAM: positive allosteric modulators of human M1 muscarinic receptor; CHO-K1 hM1, Fluo-8 calcium fluorescence, ACh EC20; 0% = ACh EC20, 100% = maximal ACh; activation, % at 3 µM; 360,000 compounds, 0.088% hits; AID 588819; in the data active = activation above about 19%, passing the limit was not always enough
CHO-K1 Ca antag: M1 antagonist counterscreen hit in parental CHO-K1 cells; ATP-induced calcium, Fluo-8 fluorescence; inhibition, % at 3 µM; 360,000 compounds, 0.6% hits;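 active = inhibition above a per-plate cutoff, the plate's mean sample inhibition plus 3 SD, cut at about 24% in these data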
CHRM1 antagonist: blocks human M1 muscarinic receptor; CHO-K1 hM1, Fluo-8 calcium fluorescence, ACh EC80 antagonist; inhibition, % at 3 µM; 360,000 compounds, 1.3% hits;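 active = percent inhibition above its own plate's cutoff, namely the mean of that plate's compound wells plus 3 SD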;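 note: peak over basal fluorescence ratio during 140 s after agonist addition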
Of the large screens only hits and unclear results are named; the others gave an inactive call. The list is not random: actives were taken first. Their share in the collection is about 2.4%.

Cc1ccc(C(CC(=O)N2CCCC2)c2ccccc2)c(O)c1C (stereo unspecified)	none
COc1ccc(C(CNC(=O)CNC(=O)c2ccc(F)cc2)N2CCCC2)cc1 (stereo unspecified)	none
COc1ccc(CCNc2nc3ccccc3n3nnnc23)cc1OC	CHO-K1 Ca antag 27
CCn1ccnc1CNC(=O)c1ccc2oc(CCCc3ccccc3)nc2c1	CHRM1 antagonist 33
CCc1ccc(OCC(=O)NNC(=O)CNC(=O)c2ccc(Br)o2)cc1	none
O=C(Nc1cc(C(F)(F)F)ccc1N1CCOCC1)c1ccc(Br)o1	none
Cc1c(Cl)cccc1NC(=S)N(CCCN1CCOCC1)Cc1cccs1	CHRM1 antagonist 82
COc1ccc(C(CNC(=O)Cc2c(F)cccc2Cl)N2CCCCC2)cc1 (stereo unspecified)	CHRM1 antagonist 68.2
COc1ccc(OCC(=O)Nc2ccccc2C(=O)N2CCOCC2)cc1	M1 ag parental 17.1
CCOC(=O)c1c(NC(=O)c2ccc(S(=O)(=O)N(C)CC3CCCO3)cc2)sc2c1CCN(C)C2 (stereo unspecified)	none
COC(=O)C(Cc1ccc(OC(=O)c2ccc(C(F)(F)F)cc2)cc1)N1Cc2ccccc2C1=O (stereo unspecified)	CHO-K1 Ca antag 25, CHRM1 antagonist 36
COC(=O)c1cc(C)sc1NC(=S)N1CCN(CCc2ccccc2)CC1	none
Cc1nnn(C23CC4CC(CC(C4)C2)C3)n1	none
O=C(Nc1ccccc1)Nc1cccc(Cl)c1	none
CCOc1ccc(C(=O)NCC(=O)N2CCN(C/C=C/c3ccccc3)CC2)cc1OCC	CHRM1 agonist 27, CHRM1 antagonist 30
CCOC(=O)c1c(C)oc(NC(=O)COc2ccc(Cl)cc2C)c1C#N	none
C(=N\N(c1ccccc1)c1ccccc1)/c1ccccn1	none
COc1ccccc1CNS(=O)(=O)c1ccc2c(c1)CC(C)N2C(=O)C1CCC1 (stereo unspecified)	CHO-K1 Ca antag 31
Cc1cc(Cl)ccc1NC(=S)N1CCN(Cc2ccccc2)CC1	none
CCN1C(=O)CC(N2CCC(Cc3ccccc3)CC2)C1=O (stereo unspecified)	none
CCOC(=O)c1c(C)[nH]c(C(=O)CN2C(=O)NC(C)(C)C2=O)c1C	none
CC(C)(C)OC(=O)CNC(=O)c1[nH]cnc1C(=O)Nc1ccc(CNC(=O)OC(C)(C)C)cc1	CHRM1 antagonist 52
NC1=NC[C@H](Cc2ccc(O)cc2)N1CCC12CC3CC(CC(C3)C1)C2	CHRM1 antagonist 37.2
Cn1cnc2c(cnn2-c2ccccc2)c1=O	none
Cc1cc(C)c2c(=O)[nH]c(SCC(=O)N3CCCCC3)nc2n1	none
COc1ccc(N2CCN(C(=O)CCS(=O)(=O)c3ccc(OC)cc3)CC2)cc1	none
CCOc1ccccc1N1CCN(C(=O)c2cc(-c3cc(OC)ccc3OC)nc3ccccc23)CC1	CHRM1 antagonist 33
COc1ccc(Nc2cc(C(=O)N3CCc4ccccc4C3)c3ccccc3n2)c(OC)c1	none
CCOC(=O)CNc1c(-c2ccc(O)cc2)nc2ccccn12	none
Cc1nc2c(OCc3ccc(Cl)cc3Cl)cccn2c1N(C)Cc1cccs1	none
COC(=O)c1ccc(/C=C(\C#N)c2nc3ccccc3s2)cc1	none
CCOC(=O)C1CCN(S(=O)(=O)c2ccc(Cl)nc2)CC1	CHRM1 antagonist 28.1
CC12CN3CCN(CC(C3)/C1=N/NC(=O)Nc1ccccc1)C2	none
O=C(Nc1cccc(C(=O)Nc2cccc(Br)c2)c1)c1ccccc1	CHO-K1 Ca antag 25
O=[N+]([O-])c1ccc(N2CCN(Cc3ccccc3)CC2)c2c1no[n+]2[O-]	M1 ag parental 19, CHRM1 antagonist 35
CCSc1nsc(NC(=O)Nc2ccccc2F)n1	none
CC(C)N(CC#CCC(O)(c1ccccc1)c1ccccc1)C(C)C	CHRM1 antagonist 39
COc1ccc(NC(=S)NCCSc2ccc(Cl)cc2)c(OC)c1	CHO-K1 Ca antag 24
N/N=C(\c1ccccc1)C12CN3CN(CN(C3)C1)C2	CHRM1 antagonist 58
Cc1ccc(C(=O)NC(=S)N2CC(C)OC(C)C2)cc1[N+](=O)[O-] (stereo unspecified)	none
CCc1ccc(N=Nc2ccc(O)c3[nH]cnc23)cc1	CHRM1 antagonist 40
COc1ccc(CNS(=O)(=O)CCNC(=O)c2ccc3c(c2)OCO3)cc1	CHO-K1 Ca antag 24
COc1ccc(CC(=O)NC(C)c2nnc(SCC(=O)c3ccc(Br)cc3)n2C)cc1 (stereo unspecified)	none
CC(C)(C)OC(=O)NCCCC[C@H](NC(=O)c1nc[nH]c1C(=O)N[C@@H](CCCCNC(=O)OC(C)(C)C)C(=O)OC(C)(C)C)C(=O)OC(C)(C)C	none
O=C1NC[C@H](CCCCN2C[C@H](Cc3ccccc3)N(Cc3ccccc3)C(=O)C2=O)N(CC2CCCCC2)C1=O	none (no result: CHRM1 agonist, M1 PAM, CHRM1 antagonist)
CCCn1c(N)c(C(=O)NS(=O)(=O)c2ccc(C)cc2)c(=O)n(C)c1=O	M1 ag parental 17
O=C1c2ccccc2C(=O)N1CC#CCN1CCN(C(c2ccccc2)c2ccccc2)CC1	none
O=C(O)c1ccccc1-c1ccc(/C=C/c2cc(C(F)(F)F)[nH]c(=O)n2)o1	M1 ag parental 26.1
O=C(NCc1ccncc1)C(=O)NCc1ccncc1	none
CCC(C)NC(=O)c1ccc(N2CC3CC(C2)c2cccc(=O)n2C3)c(NC(=O)c2c(F)cccc2F)c1 (stereo unspecified)	CHRM1 agonist 22
CCOC(=O)C1CCN(C(=O)CNC(=O)c2nn(-c3ccc(OC)c(Cl)c3)c(=O)c3ccccc23)CC1	none
Cc1sc2nc(CSc3nc4ccccc4c(=O)n3CCCN3CCOCC3)[nH]c(=O)c2c1C	none
O=C(Nc1cccc(F)c1)c1ccccc1	CHO-K1 Ca antag 36
CCOC(=O)C1CCCCN1Cc1cn(C)nc1-c1ccccc1F (stereo unspecified)	none
CCn1cc(CN2CCN(CCC(C)C)C(CCO)C2)c2ccccc21 (stereo unspecified)	none
CC(C)OC(=O)/C(=C\C=C\c1ccccc1)NC(=O)c1ccccc1	none
Cc1ccccc1OCCC(=O)Nc1cc(S(=O)(=O)N2CCCCC2)ccc1N1CCN(C)CC1	M1 ag parental 51, CHRM1 agonist 34
